Test [1] has as its target Bile acid receptor (Homo sapiens) (UniProt Q96RI1). Kind of test: qHTS assay for small molecule agonists of farnesoid X receptor signaling (AID 588527).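 Note: series mostly up to about 77 µM; 0% = vehicle basal and 100% = reference agonist.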 Conditions: HEK293T FXR-UAS-bla, beta-lactamase ratio, 16 h; activation: stronger effect = higher value. An outline of the steps: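 Quantitative HTS used FXR-UAS-bla HEK293T cells with 16 h compound incubation at 37 C. EC50 values came from concentration-response curves normalized to chenodeoxycholic acid.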

Test [2] concerns the target Peroxisome proliferator-activated receptor delta (Homo sapiens) (UniProt Q03181). The test can be described thus: qHTS assay for small molecule agonists of peroxisome proliferator-activated receptor delta signaling (AID 588534).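 Note: 0% = DMSO basal wells and 100% = positive control agonist at 10 µM.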 Put shortly: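 Reporter cells were plated and held 5 hrs at 37 C before compounds were added. After 18 hrs at 37 C, CCF4 dye was loaded for 2 hrs at RT and fluorescence measured.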
A general note: Quantitative high-throughput screening tests each substance at several concentrations.

A short description of test [3]: qHTS assay for small molecule antagonists of peroxisome proliferator-activated receptor delta signaling (AID 588535; active = well fitted inhibition curve with a large enough effect in the signal ratio, with a control signal flat, not every such curve was filed as active; the % refers to the signal ratio;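 for max response: cells co-treated with a PPAR-delta agonist as stimulator during compound exposure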). Particulars: HEK293T PPARd-UAS-bla, beta-lactamase FRET ratio, 18 h; 460 nm channel. Put shortly: (§1)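 Cell-based beta-lactamase assay in antagonist mode: 4000 HEK293T PPAR-delta-UAS-bla cells per well, 5 hr preincubation then 18 hr compound incubation at 37 C. IC50 obtained by Hill equation fitting.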

Test [4] has as its target Peroxisome proliferator-activated receptor delta (Homo sapiens) (UniProt Q03181). Described as above. Put shortly:
as §1

In test [5] the target is Retinoic acid receptor RXR-alpha (Homo sapiens) (UniProt P19793). Kind of test: qHTS assay for small molecule agonists of retinoid X receptor alpha signaling (AID 588544).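 For activation: 0% = DMSO basal wells and 100% = reference agonist.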
Chain of Retinoic acid receptor RXR-alpha (Homo sapiens) (P19793 whole entry, looked up): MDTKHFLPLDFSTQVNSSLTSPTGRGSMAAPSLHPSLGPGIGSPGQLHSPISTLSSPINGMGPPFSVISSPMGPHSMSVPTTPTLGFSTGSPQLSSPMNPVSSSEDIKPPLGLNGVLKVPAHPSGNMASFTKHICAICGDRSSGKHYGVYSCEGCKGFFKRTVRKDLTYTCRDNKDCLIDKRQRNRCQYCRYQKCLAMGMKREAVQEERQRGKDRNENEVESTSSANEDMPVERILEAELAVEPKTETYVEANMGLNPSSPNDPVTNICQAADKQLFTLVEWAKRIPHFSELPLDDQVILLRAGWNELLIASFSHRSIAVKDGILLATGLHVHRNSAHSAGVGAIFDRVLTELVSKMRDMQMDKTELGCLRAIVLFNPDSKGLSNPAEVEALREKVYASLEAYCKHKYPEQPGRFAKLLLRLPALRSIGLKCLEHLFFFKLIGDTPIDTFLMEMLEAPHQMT
Test [6] has as its target Voltage-gated inwardly rectifying potassium channel KCNH2 (Homo sapiens) (UniProt Q12809). The test can be described thus: qHTS Assay for Small Molecule Inhibitors of the Human hERG Channel Activity (AID 588834; active = well fitted curve in the direction sought with a large enough effect; an effect the other way counts as inactive or inconclusive;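 note: top concentration of the series differs between compounds; % is set by controls: 0 for no effect and ±100 for the full control effect; lower thallium flux fluorescence means stronger hERG block; nearly all actives have a fitted effect of over 50% in size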). Put shortly:
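Measured: FluxOR fluorescence after thallium stimulation in U2OS cells transduced with hERG by baculovirus. Compounds pre-incubated around 10 min; medium Opti-MEM with 2% FCS. AC50 from Hill equation.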

Test [7] in a line: qHTS assay for small molecule antagonists of the retinoid-related orphan receptor gamma (ROR-gamma) signaling pathway - cell viability counter screen (AID 720652; active = well fitted curve in the direction sought with a large enough effect in the repeat runs; an effect the other way counts as inactive or inconclusive;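 note: CHO reporter cells with doxycycline-induced ROR-gamma expression; series mostly up to about 92 µM; compound exposure lasted 16 hr before ATP read; % is set by controls: 0 for no effect and ±100 for the full control effect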). Put shortly:
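Cytotoxicity is quantified via intracellular ATP (CellTiter-Glo luminescence) in doxycycline-induced CHO ROR response element-luciferase reporter cells treated with compound for 16 hr at 37 C, 5% CO2.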

For test [8], the target named is Glucocorticoid receptor (Homo sapiens) (UniProt P04150). Kind of test: qHTS assay for small molecule agonists of glucocorticoid receptor signaling (AID 588532; active = well fitted curve in the direction sought with a large enough effect in the signal ratio, with a control signal flat; the % refers to the signal ratio;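 note: 100% = dexamethasone at 0.1 µM and 0% = DMSO only wells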). Conditions: HeLa MMTV-bla, beta-lactamase ratio, agonist, 18 h; activation: stronger effect = higher value, percent of dexamethasone control, DMSO zero. Put shortly: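 Quantitative HTS using CellSensor MMTV-bla HeLa cells in charcoal/dextran-treated serum; compounds tested up to 92 uM. After 18 h at 37 C, CCF4 dye reported reporter induction.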
Chain of Glucocorticoid receptor (Homo sapiens) (P04150 whole entry, looked up): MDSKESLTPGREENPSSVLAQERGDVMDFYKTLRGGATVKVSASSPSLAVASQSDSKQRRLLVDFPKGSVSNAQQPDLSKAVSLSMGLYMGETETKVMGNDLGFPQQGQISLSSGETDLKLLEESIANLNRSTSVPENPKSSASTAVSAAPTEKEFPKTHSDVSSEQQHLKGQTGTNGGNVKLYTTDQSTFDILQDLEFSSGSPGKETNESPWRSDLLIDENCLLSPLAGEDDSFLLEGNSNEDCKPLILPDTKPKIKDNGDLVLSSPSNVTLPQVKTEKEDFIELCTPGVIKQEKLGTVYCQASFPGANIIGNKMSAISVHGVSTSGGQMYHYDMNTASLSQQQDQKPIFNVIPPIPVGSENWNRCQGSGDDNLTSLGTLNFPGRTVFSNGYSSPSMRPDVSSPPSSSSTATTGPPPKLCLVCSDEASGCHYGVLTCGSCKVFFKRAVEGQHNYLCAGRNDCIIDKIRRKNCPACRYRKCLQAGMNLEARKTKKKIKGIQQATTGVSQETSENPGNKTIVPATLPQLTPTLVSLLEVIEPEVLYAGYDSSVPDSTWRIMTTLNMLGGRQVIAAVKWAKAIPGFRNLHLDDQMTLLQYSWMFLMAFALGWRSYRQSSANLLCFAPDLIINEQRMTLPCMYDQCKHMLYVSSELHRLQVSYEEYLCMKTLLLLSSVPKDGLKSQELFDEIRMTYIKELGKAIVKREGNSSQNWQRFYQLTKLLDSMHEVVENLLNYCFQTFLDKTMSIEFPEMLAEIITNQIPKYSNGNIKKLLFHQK

Test [9] has the same target. The test can be described thus: qHTS assay for small molecule antagonists of glucocorticoid receptor signaling (AID 588533; active = well fitted inhibition curve with a large enough effect in the signal ratio, with a control signal flat, not every such curve was filed as active; the % refers to the signal ratio;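 note: cells stimulated with 2 nM dexamethasone as agonist; % is set by controls: 0 for no effect and ±100 for the full control effect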). An outline of the steps: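 Antagonist-mode qHTS: compound titrations added to GRE-bla HeLa cells, then dexamethasone 2 nM final; 18 h, 37 C. CCF4 FRET fluorescence normalized to dexamethasone and DMSO; IC50 from Hill fit.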
Test [10] addresses Peroxisome proliferator-activated receptor gamma (Homo sapiens) (UniProt P37231). The test can be described thus: qHTS assay for small molecule agonists of peroxisome proliferator-activated receptor gamma signaling (AID 588536; active = well fitted curve in the direction sought with a large enough effect in the signal ratio, with a control signal flat, not every such curve was filed as active; the % refers to the signal ratio;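 note: 0% = DMSO basal wells and 100% = rosiglitazone at 2 µM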). Put shortly: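 HEK293 UAS-bla reporter line, 1% charcoal/dextran FBS; titration, 16 h, 37 C; CCF4 loading 2 h RT; fluorescence 460/530 nm. Normalized to rosiglitazone 2 uM = 100%, DMSO = 0%.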

For test [11] the target is unchanged. Kind of test: qHTS assay for small molecule antagonists of peroxisome proliferator-activated receptor gamma signaling (AID 588537; active = well fitted inhibition curve with a large enough effect in the signal ratio, with a control signal flat, not every such curve was filed as active; the % refers to the signal ratio;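 note: reporter cells co-stimulated with 50 nM rosiglitazone agonist during compound treatment; % of control where 0% means no effect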). An outline of the steps:
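Inhibitors of agonist-stimulated UAS-bla reporter activity were sought in HEK293 cells; rosiglitazone (50 nM) defined full signal and DMSO baseline. Curves fitted to Hill model gave IC50 and efficacy.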

A short description of test [12]: qHTS assay for small molecule agonists of retinoid X receptor alpha signaling (AID 588544).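 For activation: 0% = DMSO basal wells and 100% = reference agonist.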 Conditions: HEK293T RXRa-UAS-bla, beta-lactamase reporter, 18 h; 530 nm emission.
Test [13] concerns the target Thyroid hormone receptor beta (Homo sapiens) (UniProt P10828). The test can be described thus: qHTS assay for small molecule agonists of thyroid hormone receptor beta signaling (AID 588545). Put shortly: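 In this cell-based screen, titrated compounds act on HEK 293 cells held in medium with 2% charcoal/dextran FBS, NEAA and pyruvate for 18 hrs at 37 C. Responses are expressed relative to T3 (10 nM) as 100% and basal DMSO as 0%.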

Test [14] can be described thus: qHTS assay for small molecule antagonists of retinoid X receptor alpha signaling (AID 588546; active = well fitted inhibition curve with a large enough effect in the signal ratio, with a control signal flat, not every such curve was filed as active; the % refers to the signal ratio;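 note: cells stimulated with 9-cis-retinoic acid as agonist; % is set by controls: 0 for no effect and ±100 for the full control effect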). Conditions: HEK293T RXRa-UAS-bla, beta-lactamase ratio, antagonist mode; measured here: W530 green channel, cytotoxicity proxy. An outline of the steps: (§2)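 Beta-lactamase reporter inhibition, read as CCF4 fluorescence ratio (ex 405, em 460/530 nm) after 2 h at RT. HEK293T UAS-bla cells, 2500/well, were stimulated with 9-cis-RA at 500 or 100 nM final alongside test compound for 18 h at 37 C.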

Test [15] addresses Retinoic acid receptor RXR-alpha (Homo sapiens) (UniProt P19793). The description is as above. Particulars: HEK293T RXRa-UAS-bla, beta-lactamase ratio, antagonist mode. Put shortly:
as §2

Test [16] has as its target Thyroid hormone receptor beta (Homo sapiens) (UniProt P10828). The test can be described thus: qHTS assay for small molecule antagonists of thyroid hormone receptor beta signaling (AID 588547; active = well fitted inhibition curve with a large enough effect in the signal ratio, with a control signal flat, not every such curve was filed as active; the % refers to the signal ratio;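 note: cells stimulated with 0.4 nM T3 agonist during compound exposure; series mostly up to about 77 µM; % is set by controls: 0 for no effect and ±100 for the full control effect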). Conditions: TR-UAS-bla HEK293, beta-lactamase ratio, antagonist mode, 18 h. An outline of the steps:
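Inhibition of T3-driven (0.4nM final) beta-lactamase reporter activity was measured over 0.59 nM to 92 uM compound after 18 h at 37 C. The cells were GripTite HEK293 TR-UAS-bla in charcoal/dextran-stripped serum, with CCF4 ratio read-out and IC50 from Hill fits.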

Test [17] can be described thus: qHTS assay for small molecule activators of the p53 signaling pathway (AID 651743; active = well fitted activation curve with a large enough effect in the signal ratio, not every such curve was filed as active; the % refers to the signal ratio; note: potency is the fitted concentration of half-maximal effect; for activation: series mostly up to about 92 µM; % of control where 0% means no effect). Particulars: HCT-116 p53RE-bla, beta-lactamase FRET ratio, 16 h; activation: stronger effect = higher value. An outline of the steps: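 Screen for p53 pathway agonists uses stably transfected p53RE-bla HCT-116 cells, 4,000 per well, treated 16 h at 37 C with compounds in DMSO.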
Test [18] in a line: qHTS assay for environmental chemicals that activate the Aryl hydrocarbon Receptor (AhR) signaling pathway (AID 651777; active = well fitted curve in the direction sought with a large enough effect; an effect the other way counts as inactive or inconclusive; note: % of control where 0% means no effect; nearly all actives have a fitted effect of over 15% in size). Conditions: 1A2-DRE human hepatoma cells, luciferase, 24 h; activation: stronger effect = higher value. Put shortly: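 1A2-DRE human hepatoma reporter line; 1,200 cells/well; cmpd or DMSO 24 h, 37 C/5% CO2; One-Glo 30 min RT; luciferase lum.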
Test [19] deals with Peroxisome proliferator-activated receptor alpha (Homo sapiens) (UniProt Q07869). The test can be described thus: qHTS assay for small molecule agonists of the peroxisome proliferator-activated receptor alpha (PPARalpha) signaling pathway (AID 651778; active = well fitted curve in the direction sought with a large enough effect; an effect the other way counts as inactive or inconclusive; note: % of control where 0% means no effect). Conditions: PathHunter PPARalpha complementation, chemiluminescence, 6 h; max response: stronger effect = higher value. An outline of the steps: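 Chemiluminescence from complemented enzyme reported PPARalpha activation in cells after 6 hr of compound treatment at 37 C. The detection reagent was incubated for 60 min at room temperature, and compounds were scored as agonists.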

A short description of test [20]: qHTS assay for small molecule agonists of the antioxidant response element (ARE) signaling pathway measured by Nrf2-dependant transcriptional activity - cell viability counter screen (AID 720653; active = well fitted curve in the direction sought with a large enough effect in the repeat runs; an effect the other way counts as inactive or inconclusive; note: % is set by controls: 0 for no effect and ±100 for the full control effect). Particulars: ARE-bla HepG2 viability, CellTiter-Glo ATP luminescence, 16 h; max response: stronger effect = lower value. An outline of the steps:
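Cytotoxicity counter screen: intracellular ATP quantified by CellTiter-Glo luminescence in the same ARE-bla HepG2 plates, after 16 h compound exposure and a 2 h beta-lactamase substrate step.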

Test [21] is described as follows: qHTS assay for cell viability of HEK293 cells (AID 743288; active = well fitted curve in the direction sought with a large enough effect; an effect the other way counts as inactive or inconclusive; note: % is set by controls: 0 for no effect and ±100 for the full control effect; nearly all actives have a fitted effect of over 50% in size). Conditions: ATP luminescence (CellTiter-Glo), 18 h; max response: stronger effect = lower value. An outline of the steps:
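The Tox21 protocol used parental HEK293 cells treated for 18 h at 37 C with compounds delivered by pintool; ATP-coupled luminescence after 30 min at room temperature gave viability.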

Test [22] can be described thus: qHTS assay for cell viability of the p53RE-bla HCT-116 cell line (AID 743292; active = well fitted curve in the direction sought with a large enough effect; an effect the other way counts as inactive or inconclusive; note: % is set by controls: 0 for no effect and ±100 for the full control effect; nearly all actives have a fitted effect of over 55% in size). Put shortly: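 HCT-116 p53RE-bla cells seeded 4,000/well; 5 h at 37 C; compound (DMSO) added; 16 h at 37 C; CellTiter-Glo added, 30 min RT; luminescence read.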
Test [23] addresses Nuclear receptor subfamily 1 group I member 2 (Rattus norvegicus) (UniProt Q9R1A7). The test can be described thus: qHTS assay for small molecule activators of the rat pregnane X receptor (rPXR) signaling pathway (AID 651751; call rule not given here; note: 0% is about no effect). Particulars: rPXR reporter cells, luciferase (One-Glo), 24 h.
The target of test [24] is Cytochrome P450 3A4 (Homo sapiens) (UniProt P08684). The test can be described thus: qHTS Assay for Inhibitors and Substrates of Cytochrome P450 3A4 (AID 884; active = well fitted curve in the direction sought with a large enough effect; an effect the other way counts as inactive or inconclusive; note: potency is the fitted concentration of half-maximal effect; nearly all actives have a fitted effect of over 50% in size). Put shortly:
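20 nM human CYP3A4 with 25 uM Luciferin-PPXE (at KM) in 200 mM KPO4, preincubated 10 min with compound; NADPH regeneration started a 60 min RT reaction. Luciferin detected by luminescence, normalized to 57 uM ketoconazole as full inhibition.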

For test [25] the target is unchanged. The test can be described thus: qHTS Assay for Activators of Cytochrome P450 3A4 (AID 885; active = well fitted curve in the direction sought with a large enough effect; an effect the other way counts as inactive or inconclusive; note: nearly all actives have a fitted effect of over 65% in size). An outline of the steps: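 Quantitative HTS format: compounds preincubated with 20nM human CYP3A4 and Luciferin-PPXE substrate at KM, reaction started by NADPH regeneration, stopped after 60 min, luciferase luminescence read 20 min later.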
For test [26], the target named is Vitamin D3 receptor (Homo sapiens) (UniProt P11473). Kind of test: qHTS assay for small molecule agonists of vitamin D receptor signaling (AID 588543).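 Note: 0% = DMSO basal and 100% = reference agonist control.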 Put shortly:
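qHTS in agonist mode: compound titrations stimulate a VDR-driven β-lactamase reporter in HEK293T cells over 16 h at 37 °C. Response normalized to 50 nM 1α,25-dihydroxyvitamin D3 = 100%, DMSO = 0%; Hill fitting gives EC50 and maximal response.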

A short description of test [27]: qHTS assay for small molecule activators of the nuclear factor-kappa B (NF-kB) signaling pathway (AID 651749; active = well fitted activation curve with a large enough effect in the signal ratio; the % refers to the signal ratio; note: series mostly up to about 77 µM; % of control where 0% means no effect). Particulars: NF-kB-bla ME-180 cells, beta-lactamase FRET ratio, 16 h; activation: stronger effect = higher value. An outline of the steps: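 Stably transfected ME-180 line; NF-kB response element upstream of beta-lactamase. Treatment: compound or DMSO, 16 hr. Detection: fluorescent FRET substrate.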

A short description of test [28]: qHTS assay for small molecule agonists of the antioxidant response element (ARE) signaling pathway measured by Nrf2-dependant transcriptional activity (AID 720636; active = well fitted curve in the direction sought with a large enough effect in the repeat runs; an effect the other way counts as inactive or inconclusive;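 note: HepG2 cells with an ARE-driven luciferase reporter; % of control where 0% means no effect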). An outline of the steps:
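Cells: ARE-luc HepG2 with Nrf2-responsive luciferase. Medium contained 1% dialyzed FBS. Compound exposure lasted 16 hr at 37 C and 5% CO2, followed by ONE-Glo luciferase detection.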

“And” between values parts separate entries of the source, which are not always exact repeats. Identical values can stand only once. Records with an inconclusive call do not appear. The source made the active and inactive calls. Unless noted, calls come from the whole dose curve.

Chain of Voltage-gated inwardly rectifying potassium channel KCNH2 (Homo sapiens) (Q12809 whole entry, looked up): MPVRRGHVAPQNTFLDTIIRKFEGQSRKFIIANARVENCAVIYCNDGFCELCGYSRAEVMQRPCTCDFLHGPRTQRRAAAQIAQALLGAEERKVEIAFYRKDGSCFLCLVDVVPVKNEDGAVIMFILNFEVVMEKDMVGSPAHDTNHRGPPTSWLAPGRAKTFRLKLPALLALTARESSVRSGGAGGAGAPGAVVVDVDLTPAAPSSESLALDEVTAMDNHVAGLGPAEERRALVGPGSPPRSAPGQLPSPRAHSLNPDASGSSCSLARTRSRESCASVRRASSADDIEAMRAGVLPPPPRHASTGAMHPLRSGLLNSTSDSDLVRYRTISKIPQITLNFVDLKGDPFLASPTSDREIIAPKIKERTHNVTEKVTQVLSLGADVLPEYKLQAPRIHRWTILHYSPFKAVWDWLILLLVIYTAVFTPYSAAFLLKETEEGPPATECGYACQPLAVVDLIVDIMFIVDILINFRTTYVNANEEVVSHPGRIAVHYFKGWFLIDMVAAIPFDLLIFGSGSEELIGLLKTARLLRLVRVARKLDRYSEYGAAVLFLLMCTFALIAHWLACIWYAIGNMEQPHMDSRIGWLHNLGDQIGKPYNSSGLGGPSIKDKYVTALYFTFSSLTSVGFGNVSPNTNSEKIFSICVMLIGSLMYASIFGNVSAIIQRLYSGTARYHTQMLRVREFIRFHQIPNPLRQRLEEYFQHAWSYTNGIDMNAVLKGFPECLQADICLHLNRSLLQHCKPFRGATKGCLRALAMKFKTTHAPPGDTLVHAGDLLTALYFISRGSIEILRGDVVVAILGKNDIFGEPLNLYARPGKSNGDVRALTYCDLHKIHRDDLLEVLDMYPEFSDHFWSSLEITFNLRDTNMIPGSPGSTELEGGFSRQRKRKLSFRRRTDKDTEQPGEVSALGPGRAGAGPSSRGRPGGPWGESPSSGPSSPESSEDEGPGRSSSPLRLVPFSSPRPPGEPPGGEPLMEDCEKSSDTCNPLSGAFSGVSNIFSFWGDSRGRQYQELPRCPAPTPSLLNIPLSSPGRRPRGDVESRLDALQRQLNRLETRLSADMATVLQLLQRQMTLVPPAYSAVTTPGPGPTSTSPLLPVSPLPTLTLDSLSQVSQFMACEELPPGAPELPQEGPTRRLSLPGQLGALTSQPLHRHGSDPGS
Chain of Peroxisome proliferator-activated receptor delta (Homo sapiens) (Q03181 whole entry, looked up): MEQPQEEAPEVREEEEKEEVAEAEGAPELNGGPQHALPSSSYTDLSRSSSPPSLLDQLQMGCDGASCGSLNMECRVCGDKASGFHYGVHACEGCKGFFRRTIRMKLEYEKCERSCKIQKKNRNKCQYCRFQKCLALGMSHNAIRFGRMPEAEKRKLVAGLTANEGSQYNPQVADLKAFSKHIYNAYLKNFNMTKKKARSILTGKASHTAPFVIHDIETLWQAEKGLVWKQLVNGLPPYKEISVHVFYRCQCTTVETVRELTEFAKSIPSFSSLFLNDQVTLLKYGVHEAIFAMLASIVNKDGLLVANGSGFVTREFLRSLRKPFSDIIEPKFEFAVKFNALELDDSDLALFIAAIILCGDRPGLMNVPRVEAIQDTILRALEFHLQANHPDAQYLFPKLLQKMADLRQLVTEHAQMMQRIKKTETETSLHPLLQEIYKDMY
Chain of Bile acid receptor (Homo sapiens) (Q96RI1 whole entry, looked up): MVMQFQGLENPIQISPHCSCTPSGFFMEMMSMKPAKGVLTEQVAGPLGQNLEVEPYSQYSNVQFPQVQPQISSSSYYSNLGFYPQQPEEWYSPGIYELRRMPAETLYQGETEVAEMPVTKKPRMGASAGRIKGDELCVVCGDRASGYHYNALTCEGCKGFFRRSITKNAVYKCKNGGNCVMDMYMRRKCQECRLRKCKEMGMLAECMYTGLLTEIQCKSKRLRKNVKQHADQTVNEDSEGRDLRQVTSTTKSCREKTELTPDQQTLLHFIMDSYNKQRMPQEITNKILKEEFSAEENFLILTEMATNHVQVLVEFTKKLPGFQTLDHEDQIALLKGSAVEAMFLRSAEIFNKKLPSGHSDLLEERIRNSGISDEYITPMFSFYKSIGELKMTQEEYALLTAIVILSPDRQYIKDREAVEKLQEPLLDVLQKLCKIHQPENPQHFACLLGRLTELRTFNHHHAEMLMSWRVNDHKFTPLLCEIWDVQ
Chain of Cytochrome P450 3A4 (Homo sapiens) (P08684 whole entry, looked up): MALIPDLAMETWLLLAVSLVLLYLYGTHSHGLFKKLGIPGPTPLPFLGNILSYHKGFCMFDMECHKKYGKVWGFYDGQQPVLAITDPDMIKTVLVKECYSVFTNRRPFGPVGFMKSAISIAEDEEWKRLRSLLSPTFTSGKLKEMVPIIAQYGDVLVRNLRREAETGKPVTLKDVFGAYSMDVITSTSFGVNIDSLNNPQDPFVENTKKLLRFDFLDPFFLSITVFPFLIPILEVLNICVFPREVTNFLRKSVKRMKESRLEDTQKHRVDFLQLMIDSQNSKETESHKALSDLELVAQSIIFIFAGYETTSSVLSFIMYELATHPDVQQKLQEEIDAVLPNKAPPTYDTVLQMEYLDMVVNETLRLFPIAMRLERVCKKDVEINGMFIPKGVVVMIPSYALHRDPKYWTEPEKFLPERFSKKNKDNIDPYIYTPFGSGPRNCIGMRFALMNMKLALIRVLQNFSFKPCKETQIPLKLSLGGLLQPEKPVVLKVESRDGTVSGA
Chain of Peroxisome proliferator-activated receptor gamma (Homo sapiens) (P37231 whole entry, looked up): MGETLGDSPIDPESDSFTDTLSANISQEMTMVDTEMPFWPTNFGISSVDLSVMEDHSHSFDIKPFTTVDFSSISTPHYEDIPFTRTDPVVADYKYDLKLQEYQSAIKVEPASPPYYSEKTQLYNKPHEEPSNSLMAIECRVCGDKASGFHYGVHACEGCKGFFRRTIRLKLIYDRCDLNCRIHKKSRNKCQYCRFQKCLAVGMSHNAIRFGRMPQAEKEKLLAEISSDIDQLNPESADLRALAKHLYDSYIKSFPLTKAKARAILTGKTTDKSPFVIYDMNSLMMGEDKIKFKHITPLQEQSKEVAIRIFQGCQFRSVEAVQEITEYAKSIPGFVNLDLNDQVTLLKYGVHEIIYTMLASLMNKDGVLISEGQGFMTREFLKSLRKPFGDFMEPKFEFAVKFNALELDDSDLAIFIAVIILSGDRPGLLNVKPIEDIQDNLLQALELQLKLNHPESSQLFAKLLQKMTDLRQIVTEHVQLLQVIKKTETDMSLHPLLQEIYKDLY
Chain of Thyroid hormone receptor beta (Homo sapiens) (P10828 whole entry, looked up): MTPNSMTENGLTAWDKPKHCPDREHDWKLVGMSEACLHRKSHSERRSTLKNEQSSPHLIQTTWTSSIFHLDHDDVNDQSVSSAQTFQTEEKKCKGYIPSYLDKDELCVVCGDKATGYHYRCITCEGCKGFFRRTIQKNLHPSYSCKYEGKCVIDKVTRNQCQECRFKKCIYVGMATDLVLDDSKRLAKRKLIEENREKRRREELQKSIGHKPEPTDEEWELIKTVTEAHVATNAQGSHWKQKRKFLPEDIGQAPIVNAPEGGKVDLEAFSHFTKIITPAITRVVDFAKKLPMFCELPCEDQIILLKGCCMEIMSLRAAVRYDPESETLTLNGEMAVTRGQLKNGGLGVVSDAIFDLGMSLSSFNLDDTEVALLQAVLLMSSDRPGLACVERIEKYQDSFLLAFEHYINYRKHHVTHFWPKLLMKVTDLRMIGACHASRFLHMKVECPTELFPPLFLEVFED

Turning to `c1ccccc1`, the activation in [1] is -0.124% (inactive) [middle of 4 runs]. In addition, the outcome in [2] was inactive. Besides, the max response in test [3] was -9.22% and -21.5% and 24.9%. For the same compound, the Potency entry in test [4], in test [5], in [6] and in test [7] was “inactive” throughout.
In the case of `CCNc1nc(Cl)nc(NC(C)(C)C#N)n1`, the activation was -6.13% (inactive) in [8], -4.15% (inactive) in test [17] and 1.84% (inactive) in test [18]. Further, the Potency entry in [9], in test [4], in [10], in test [11], in [5] and in test [13] was “inactive” throughout. Besides, in test [22], the Potency result is “inactive”. Also, in test [2], the result was inactive. Also, the max response is 32.2% in [3]; -4.23% in [12]; 0.495% in test [14]; -7.14% (inactive) in [15]; 0.299% (inactive) in test [19]; -18.8% (inactive) in [20]. Further, the max response is 4.63% (inactive) in test [21] and -0.0883% (inactive) in test [23]. The activity change % (negative = inhibition) in test [16] is -10.7% (inactive).
In the case of `Cc1ccc2ccc3cccc4ccc1c2c34`, the Potency in test [24] is 25.1 µM (active). The Potency result in test [25] and in test [6] was “inactive” throughout. Also, the activation in test [1] was -4.07% (inactive). For the same compound, the call in [2] was inactive.
Regarding `CCc1nn(C)c(C(=O)NCc2ccc(C(C)(C)C)cc2)c1Cl`, the activation is 2.45% (inactive) in [1] and 2.69% (inactive) in [27]. Besides, the call in [26] was inactive. In [17], the Potency is 0.355 µM (active). The Potency result in test [28] was “inactive”. Moreover, in [21], the max response was -25.1% (inactive).

Values taken from PubChem BioAssay (NCATS).
